PubChem BioAssay (NCI)
This is part of a sample that, as a whole, favours compounds with a hit. Of some 83,000 tested, about 20% had one in any assay.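 Single-concentration screen, 48 h exposure, 96-well plates. Endpoint: percent growth. Below 10 = active.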 Values without a mark were called inactive. The source made the active and inactive calls.

What was measured:
Test in all cases: NCI-60 one-dose screen, 48 h (100 = growth as untreated, 0 = no growth, -100 = all killed)
Conditions in all cases: 10 µM unless noted
DU-145 prostate = system: DU-145 prostate
K-562 leukemia = system: K-562 leukemia
MALME-3M melanoma = system: MALME-3M melanoma
MDA-MB-231 breast = system: MDA-MB-231 breast
RXF 393 renal = system: RXF 393 renal
SF-268 CNS = system: SF-268 CNS
SF-295 CNS = system: SF-295 CNS
SF-539 CNS = system: SF-539 CNS
UACC-257 melanoma = system: UACC-257 melanoma
M14 melanoma = system: M14 melanoma

Structure (SMILES)	growth (DU-145 prostate)	growth (K-562 leukemia)	growth (MALME-3M melanoma)	growth (MDA-MB-231 breast)	growth (RXF 393 renal)	growth (SF-268 CNS)	growth (SF-295 CNS)	growth (SF-539 CNS)	growth (UACC-257 melanoma)	growth (M14 melanoma)
Nc1nc2cc(O)ccc2n2cc3c(F)cccc3c12	33.4%	29.4%	33.3%	38.8%	5.51% (active)	19.1%	11.9%	13.7%	50.9%	23%
COc1cc([C@@H]2c3cc4c(cc3[C@H](O)[C@H]3COC[C@@H]23)OCO4)cc(OC)c1OC	96.7%	39.1%	43.3%	73.8%	83.1%	80.9%	56.3%	75%	75.8%	42.4%
NC(=O)c1c(Nc2ccccc2)nn2cc(-c3nc4ccccc4s3)c(N)nc12	107%	93.1%	96%	84.7%	102%	95.6%	98.7%	95.3%	118%	93.5%
c1ccc2[nH]c(-c3ccc(OCCCCCOc4ccc(-c5nc6ccccc6[nH]5)cc4)cc3)nc2c1	21.4%	-13.8% (active)	-30.8% (active)	40.5%	-74.2% (active)	-37.7% (active)	53%	-12.8% (active)	71.4%	-38.6% (active)
CCOc1nc(-c2ccccc2)cc2c(O)c(C(=O)N/N=C/c3ccccc3O)[nH]c(=O)c12	97.6%	115%	119%	101%	81.3%	79.6%	103%	117%	88.6%	101%
CC(C)OC(=O)c1ccc2n1CCCc1cnc(Nc3ccccc3)nc1-2	87.2%	43.6%	55.4%	78%	91.2%	94.4%	76.1%	86.1%	82.8%	89.6%
CC/C(=N\Nc1nc2ccccc2n1C)c1ccccn1	11.8%	8.28% (active)	9.46% (active)	20.8%	2.73% (active)	3.39% (active)	-19.8% (active)	-6.18% (active)	-0.857% (active)	-19% (active)
COc1ccc2cnc(N)c(C#Cc3cc(C(=O)Nc4ccc(CN5CCN(C)CC5)c(C(F)(F)F)c4)cnc3C)c2c1	64%	-42.8% (active)	-66.4% (active)	9.87% (active)	-12.9% (active)	62.5%	78.9%	31.3%	33.1%	7.97% (active)
C/C(=C\c1ccc2ccccc2c1)[N+](=O)[O-]	27%	5.31% (active)	-58.7% (active)	50.8%	-86.1% (active)	21%	92.2%	15.6%	68.9%	22.4%
CCN(CCO)CCNc1ccc(C)c2sc3cc(OC)ccc3c(=O)c12	72.2%	20.1%	103%	64.2%	71.4%	70.1%	73.7%	77.2%	103%	79.3%
O=CN/N=C/c1ccc(Cl)c([N+](=O)[O-])c1	24.5%	15.4%	30%	43.9%	40.1%	21.5%	3.88% (active)	22.2%	18.2%	29%
COc1cccc2c1nc1cccc(OC)c1[n+]2[O-]	13.8%	39.8%	16.4%	78.5%	-39.6% (active)	36.9%	36.7%	25.2%	58.2%	-3.49% (active)
C/C=C(/C)C(=O)OC1C=C(CO)C(=O)C(OC(=O)C(C)(O)C(C)Cl)C1C(C)C (stereo not given)	3.58% (active)	1.56% (active)	-76.6% (active)	-5.1% (active)	-63.6% (active)	10.4%	-41.4% (active)	-43.7% (active)	-19.7% (active)	-56.4% (active)
COc1nc(OC)nc(-c2cc(-c3cc(OC)c(OC)c(OC)c3)no2)n1	105%	95.1%	110%	90.5%	94.8%	100%	104%	112%	99.6%	111%
C/C=C/C/C=C/[C@H](C)C[C@H](O)[C@@H]1C[C@@H]2O[C@H]2/C=C/[C@H](O)[C@@H](O)/C=C/C[C@H](C)CC(=O)O1	90.7%	65.8%	103%	90%	117%	85.8%	84.5%	85.2%	110%	81.5%
COc1ccc(CNCCCN2C(=O)c3ccc4c5c(ccc(c35)C2=O)C(=O)N(CCCNCc2ccc(OC)c(OC)c2OC)C4=O)c(OC)c1OC	-96% (active)	-49.1% (active)	-78.5% (active)	-53.1% (active)	-91.9% (active)	-88.4% (active)	-76.8% (active)	-80.1% (active)	-97.5% (active)	-60.6% (active)
COC(c1ccccc1)C(Br)C(=O)c1ccccc1 (stereo not given)	116%	93.8%	87.8%	92.9%	89.4%	108%	93.3%	99.5%	87.2%	90.6%
Clc1ccc(N/N=C(/c2ccccc2)c2ccccn2)nc1	42%	15.5%	50.5%	30.7%	74.6%	37.8%	41.2%	41.3%	13.4%	28.9%
COc1cc(-c2nn(-c3ccc(NC(=O)Nc4ccc(Cl)c(Cl)c4)cc3)cc2-c2ccncc2)ccc1Cl	40.8%	17.2%	57.2%	43.3%	22.6%	44.3%	3.1% (active)	54%	56.5%	24.5%
CC(C)(C)OC(=O)N1C/C(=C\c2ccccc2)C(=O)/C(=C/c2ccccc2)C1	112%	74.8%	113%	79.9%	102%	81.4%	99.5%	104%	91.4%	98.3%
CC1=C(C)C[C@]2(C(=O)O[C@H]3CCCC[C@@H]32)[S@](=O)C1	107%	102%	110%	125%	112%	96.4%	106%	114%	97.7%	103%
CC(C)(C)C(=O)OCOP(=O)(OCOC(=O)C(C)(C)C)C1CC(O)N(O)C1=O (stereo not given)	44.4%	15.2%	41.2%	42.7%	1.26% (active)	13.3%	67%	39.3%	63.1%	55.6%
CN1CCN(Cc2ccc(NC(=O)c3ccc(C#Cc4c(N)ncc5ccc(F)cc45)cc3)cc2C(F)(F)F)CC1	-46.5% (active)	-44.5% (active)	-88.1% (active)	-72.5% (active)	-43.5% (active)	-21.1% (active)	-56.7% (active)	-90% (active)	-58.5% (active)	-89.2% (active)
O=c1c(N=Nc2nccs2)c(-c2ccccc2)[nH]n1-c1nc(-c2ccccc2)cs1	43.8%	32.4%	72%	53.1%	65.2%	32.3%	25%	39.7%	39.6%	28.3%
CC([C@H]1CCC2C3CCC4C[C@@H](N)CC[C@]4(C)C3CC[C@@]21C)N(C)C (stereo not given in full)	88.7%	21.2%	5.88% (active)	58%	24.3%	37.1%	76.6%	13.1%	-7.66% (active)	-6.67% (active)
O=C1C(=O)c2ccccc2C(O)=C1CCCc1ccc(Oc2ccccc2)cc1	85.4%	34%	54.7%	89.1%	92.9%	47.2%	92.9%	68.6%	51.5%	41.3%
CCOc1ccc(/C=N/NC(=O)c2cccc3ccccc23)cc1OCC	106%	80.7%	114%	96%	109%	108%	89.1%	105%	109%	123%
